Test results from the supplement of paper PMC11018630.
Where a name gives a salt, the structure may show the parent alone. ± gives the standard deviation of the averaged measurements. In all, about 1,100 compounds were measured (“day of extracellular matrix detachment from plate”: median about 16, lowest 2% from about 10 on). The full list was thinned out, with the lowest values kept by preference.

System: RDEB dermal fibroblasts EB71
Assay: day of extracellular matrix detachment from plate (days); higher = delayed detachment (less fibrotic matrix)
Details: compound concentration: 10 uM

Row | SMILES | day of extracellular matrix detachment from plate
1 | CN1CCC(=C2c3ccccc3CCn3c(C=O)cnc32)CC1 [Alcaftadine] | 19.3 ± 2.5
2 | O=C([O-])c1ccccc1O.[Na+] [Sodium salicylate] | 14
3 | O=C(O[C@H]1CN2CCC1CC2)N1CCc2ccccc2[C@@H]1c1ccccc1 [Solifenacin succinate] | 27.3 ± 2.9
4 | CN(C)[C@@H]1C(O)=C(C(N)=O)C(=O)[C@@]2(O)C(O)=C3C(=O)c4c(O)ccc(Cl)c4[C@@](C)(O)[C@H]3C[C@@H]12 [Chlortetracycline HCl] | 23 ± 6.9
5 | COc1ccc(CNc2nc(N3CCC[C@H]3CO)ncc2C(=O)NCc2ncccn2)cc1Cl [Avanafil] | 18
6 | CC[C@@H]1/C=C(\C)C[C@H](C)C[C@H](OC)[C@H]2O[C@@](O)(C(=O)C(=O)N3CCCC[C@H]3C(=O)O[C@H](/C(C)=C/[C@@H]3CC[C@H](Cl)[C@H](OC)C3)[C@H](C)[C@@H](O)CC1=O)[C@H](C)C[C@@H]2OC [Pimecrolimus] | 17.7 ± 4
7 | CN1CCOC(c2ccccc2)c2ccccc2C1 (stereo unspecified) [Nefopam HCl] | 20
8 | CO[C@H]1/C=C/O[C@@]2(C)Oc3c(C)c(O)c4c(O)c(c(/C=N/N5CCN(C)CC5)c(O)c4c3C2=O)NC(=O)/C(C)=C\C=C\[C@H](C)[C@H](O)[C@@H](C)[C@@H](O)[C@@H](C)[C@H](OC(C)=O)[C@@H]1C [Rifampin] | 12
9 | CCCS(=O)(=O)Nc1ccc(F)c(C(=O)c2c[nH]c3ncc(-c4ccc(Cl)cc4)cc23)c1F [Vemurafenib (PLX4032, RG7204)] | 14 ± 1.7
10 | Clc1ccc(CCC(Cn2ccnc2)Sc2c(Cl)cccc2Cl)cc1 (stereo unspecified) [Butoconazole nitrate] | 16
11 | Nc1ccc(S(=O)(=O)Nc2ncccn2)cc1 [Sodium sulfadiazine] | 18.2 ± 3.1
12 | Nc1ccc(S(=O)(=O)Nc2ncccn2)cc1 [Sulfadiazine] | 12
13 | N=C(N)NC(=N)N1CCOCC1 [Moroxydine HCl] | 19.3 ± 6.3
14 | Cc1cc(-n2c(=O)[nH]c(=O)n(C)c2=O)ccc1Oc1ccc(SC(F)(F)F)cc1 [Toltrazuril] | 15.7 ± 2.9
15 | Clc1ccc(Nc2nnc(Cc3ccncc3)c3ccccc23)cc1 [Vatalanib (PTK787) 2HCl] | 25
16 | CNC(=O)[C@@H](NC(=O)[C@H](CC(C)C)[C@H](O)C(=O)NO)C(C)(C)C [Marimastat(BB-2516)] | 11.7 ± 1.1
17 | CNC(=O)[C@H](Cc1ccccc1)NC(=O)[C@H](CC(C)C)[C@H](CSc1cccs1)C(=O)NO [Batimastat (BB-94)] | 9 ± 1.7
18 | CNC(=O)[C@H](Cc1c[nH]c2ccccc12)NC(=O)[C@@H](CC(=O)NO)CC(C)C [Ilomastat (GM6001, Galardin)] | 15
19 | O=c1ccc2ccc(OCCCCN3CCN(c4cccc5sccc45)CC3)cc2[nH]1 [Brexpiprazole] | 17
20 | CC(C)[C@H](N)C(=O)OCCOCn1cnc2c(=O)nc(N)[nH]c21 [Valaciclovir HCl] | 15.7 ± 6.3
21 | OCCOc1ccc(/C(=C(/CCCl)c2ccccc2)c2ccccc2)cc1 [Ospemifene] | 13
22 | Cc1ccc(C(=O)C(C)CN2CCCCC2)cc1 (stereo unspecified) [Tolperisone HCl] | 13

Row | SMILES | day of extracellular matrix detachment from plate
23 | CCCCN1CCCCC1C(=O)Nc1c(C)cccc1C (stereo unspecified) [Bupivacaine HCl] | 19.3 ± 6.3
24 | CO[C@H]1C[C@@H]2CC[C@@H](C)[C@@](O)(O2)C(=O)C(=O)N2CCCC[C@H]2C(=O)O[C@H]([C@H](C)C[C@@H]2CC[C@@H](OCCO)[C@H](OC)C2)CC(=O)[C@H](C)/C=C(\C)[C@@H](O)[C@@H](OC)C(=O)[C@H](C)C[C@H](C)/C=C/C=C/C=C/1C [Everolimus (RAD001)] | 25
25 | CC[C@H]1[C@@H](O)[C@@H]2[C@H](CC[C@]3(C)[C@@H]([C@H](C)CCC(=O)O)CC[C@@H]23)[C@@]2(C)CC[C@@H](O)C[C@@H]12 [Obeticholic Acid] | 16.3 ± 1.1
26 | C#C[C@]1(O)CC[C@H]2[C@@H]3CCC4=CCCC[C@@H]4[C@H]3C(=C)C[C@@]21CC [Desogestrel] | 17
27 | Cc1cc(C#N)cc(C)c1Oc1nc(Nc2ccc(C#N)cc2)nc(N)c1Br [Etravirine (TMC125)] | 18
28 | CC1(C)CCC(C)(C)c2cc(NC(=O)c3ccc(C(=O)O)cc3)ccc21 [Tamibarotene] | 19
29 | C=C(c1ccc(C(=O)O)cc1)c1cc2c(cc1C)C(C)(C)CCC2(C)C [Bexarotene] | 9
30 | Cc1ccc([C@@H]2O[C@H](CO)[C@@H](O)[C@H](O)[C@H]2O)cc1Cc1ccc(-c2ccc(F)cc2)s1 [Canagliflozin] | 18
31 | Oc1cc(O)c(Cl)cn1 [Gimeracil] | 12
32 | O=C(O)c1cc(/N=N/c2ccc(O)c(C(=O)O)c2)ccc1O [Olsalazine Sodium] | 17.3 ± 2.9
33 | CC(C)NC[C@H](O)COc1ccc(CCOCC2CC2)cc1 [Levobetaxolol HCl] | 16 ± 3.5
34 | C[C@]12CC[C@H](O)CC1=CC[C@@H]1[C@@H]2CC[C@]2(C)C(n3cnc4ccccc43)=CC[C@@H]12 [Galeterone] | 20 ± 1.7
35 | CCOC(=O)CC(=O)N1CCSC1COc1ccccc1OC (stereo unspecified) [Moguisteine] | 15.3 ± 2.3
36 | Clc1ccc2c(c1)CCc1cccnc1C2=C1CCNCC1 [Desloratadine] | 28
37 | NC(=O)C(c1ccccc1)(c1ccccc1)[C@@H]1CCN(CCc2ccc3c(c2)CCO3)C1 [Darifenacin HBr] | 23.2 ± 7.2
38 | CC(C)/N=c1\cc2n(-c3ccc(Cl)cc3)c3ccccc3nc-2cc1Nc1ccc(Cl)cc1 [Clofazimine] | 13
39 | C[C@@H]1O[C@@H](OC[C@H]2O[C@@H](Oc3c(-c4ccc(O)c(O)c4)oc4cc(O)cc(O)c4c3=O)[C@H](O)[C@@H](O)[C@@H]2O)[C@H](O)[C@H](O)[C@H]1O [Rutin] | 18.3 ± 8.1
40 | CNC[C@H](O)[C@@H](O)[C@H](O)[C@H](O)CO [Meglumine] | 12
41 | O=C(O)COCCN1CCN(C(c2ccccc2)c2ccc(Cl)cc2)CC1 (stereo unspecified) [Cetirizine DiHCl] | 10.3 ± 1.1
42 | OCCOCCN1CCN(C(c2ccccc2)c2ccc(Cl)cc2)CC1 (stereo unspecified) [Hydroxyzine 2HCl] | 18
43 | Cc1cccc(CN2CCN(C(c3ccccc3)c3ccc(Cl)cc3)CC2)c1 (stereo unspecified) [Meclizine 2HCl] | 12
44 | C#C[C@]1(O)CC[C@H]2[C@@H]3CCC4=CC(=O)CC[C@@H]4[C@H]3C(=C)C[C@@]21CC [Etonogestrel] | 20

Row | SMILES | day of extracellular matrix detachment from plate
45 | CC(C)Oc1ccc(-c2nc(-c3cccc4c3CC[C@@H]4NCCO)no2)cc1C#N [Ozanimod (RPC1063)] | 16.3 ± 1.1
46 | Cc1cccc(Nc2ccncc2S(=O)(=O)NC(=O)NC(C)C)c1 [Torsemide] | 15.7 ± 6.3
47 | NC1=NCC2c3ccccc3Cc3ccccc3N12 (stereo unspecified) [Epinastine HCl] | 13
48 | CN1CCN2c3ncccc3Cc3ccccc3C2C1 (stereo unspecified) [Mirtazapine] | 12
49 | CN1CCN2c3ccccc3Cc3ccccc3C2C1 (stereo unspecified) [Mianserin HCl] | 9.67 ± 1.1
50 | C=C[C@]1(C)C[C@@H](OC(=O)CSC(C)(C)CNC(=O)[C@H](N)C(C)C)[C@]2(C)[C@H](C)CC[C@]3(CCC(=O)[C@H]32)[C@@H](C)[C@@H]1O [Valnemulin HCl] | 19
51 | C[C@]12CC[C@@H]3c4ccc(O)cc4CC[C@H]3[C@@H]1CC[C@@H]2OC(=O)CCC1CCCC1 [Estradiol Cypionate] | 13
52 | C[C@@H]1COC(Nc2ccc3ncnc(Nc4ccc(OCc5nccs5)c(Cl)c4)c3c2)=N1 [Varlitinib] | 31
53 | C[C@H](CCC(=O)O)[C@H]1CC[C@H]2[C@@H]3CC[C@@H]4C[C@H](O)CC[C@]4(C)[C@H]3CC[C@]12C [Lithocholic acid] | 15.3 ± 2.3
54 | C[C@H](CCC(=O)O)[C@H]1CC[C@H]2[C@@H]3[C@@H](O)C[C@@H]4C[C@H](O)CC[C@]4(C)[C@H]3CC[C@]12C [Ursodiol] | 10.3 ± 1.1
55 | C[C@H](CCC(=O)O)[C@H]1CC[C@H]2[C@@H]3[C@H](O)C[C@@H]4C[C@H](O)CC[C@]4(C)[C@H]3CC[C@]12C [Chenodeoxycholic Acid] | 15.7 ± 6.3
56 | CO[C@H]1/C=C/O[C@@]2(C)Oc3c(C)c(O)c4c(O)c(c(/C=N/N5CCN(C6CCCC6)CC5)c(O)c4c3C2=O)NC(=O)/C(C)=C\C=C\[C@H](C)[C@H](O)[C@@H](C)[C@@H](O)[C@@H](C)[C@H](OC(C)=O)[C@@H]1C [Rifapentine] | 12
57 | C[C@@H]1CC(=O)NN=C1c1ccc(NN=C(C#N)C#N)cc1 [Levosimendan] | 19.3 ± 6.3
58 | CC[C@@H](CO)NCCN[C@@H](CC)CO [Ethambutol HCl] | 15.3 ± 2.3
59 | Cc1c(C)c2c(c(C)c1O)CC[C@@](C)(CCC[C@H](C)CCC[C@H](C)CCCC(C)C)O2 [Vitamin E] | 17.3 ± 2.5
60 | CCOc1ccccc1OC(c1ccccc1)C1CNCCO1 (stereo unspecified) [Reboxetine mesylate] | 18
61 | N[C@@H](CC(=O)N1CCn2c(nnc2C(F)(F)F)C1)Cc1cc(F)c(F)cc1F [Sitagliptin phosphate monohydrate] | 18
62 | C#C[C@]1(O)CC[C@H]2[C@@H]3CCc4cc(OC)ccc4[C@H]3CC[C@@]21C [Mestranol] | 10 ± 1.7
63 | C#C[C@]1(O)CC[C@H]2[C@@H]3CCC4=CC(=O)CC[C@@H]4[C@H]3CC[C@@]21C [Norethindrone] | 19
64 | C#C[C@]1(O)CC[C@H]2[C@@H]3CCc4cc(O)ccc4[C@H]3CC[C@@]21C [Ethinyl Estradiol] | 14
65 | CCC(C)(C)c1ccc(CC(C)CN2C[C@@H](C)O[C@@H](C)C2)cc1 (stereo partly specified) [Amorolfine HCl] | 12
66 | Cc1cc(/C=C/C#N)cc(C)c1Nc1ccnc(Nc2ccc(C#N)cc2)n1 [Rilpivirine] | 27
